Screening results: PubChem BioAssay, National Center for Advancing Translational Sciences (NCATS)
Most compounds without a hit are left out; they make up all but 19% or so of the library.
HT1080 IDH1KD tx: qHTS for induction of synthetic lethality in tumor cells producing 2HG: qHTS for the HT-1080-IDH1KD cell line. actives 2% (n = 360,000). HT-1080 IDH1 knockdown viability, ATP luminescence, 48 h. Potency, µM (top dose mostly 46.1 µM), without a hit: top-dose activity, negative = toxicity, actives largely listed as cytotoxic;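 further: potency means the concentration at half of the fitted maximal effect; 0% = DMSO wells and -100% = cell-free medium wells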
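Luminescent ATP read-out (CellTiter-Glo, 10 min at room temperature) after 48 h compound exposure at 37 °C gave viability of IDH1-knockdown HT-1080 cells. Activity was normalised to DMSO and cell-free wells, then fitted as concentration-response curves.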
TDP1 cell CPT: qHTS for Inhibitors of human tyrosyl-DNA phosphodiesterase 1 (TDP1): qHTS in cells in presence of CPT | chicken DT40 Tdp1-/-;hTDP1 cells + 20 nM CPT, ATP luminescence, 48 h | Potency, µM (series often up to 46.2 µM), for the others: top-dose activity change, negative = growth inhibition, most hits filed as inhibitors | actives 12% (n = 420,000); further: potency means the concentration at half of the fitted maximal effect; nearly all actives have a fitted effect of over 55% in size
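Cell growth measured by CellTiter-Glo luminescence after a minimum 48 h, 37 C compound exposure with 20 nM CPT in Tdp1-knockout DT40 cells stably expressing hTDP1, seeded 400/well; qHTS titration format.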
HT1080-NT tox: qHTS for induction of synthetic lethality in tumor cells producing 2HG: qHTS for the HT-1080-NT fibrosarcoma cell line. actives 1.6% (n = 360,000). AID 686970, 2013. HT-1080-NT fibrosarcoma viability, CellTiter-Glo ATP luminescence, 48 h. Potency, µM (highest dose often 46.1 µM), inactives show at the top dose activity, negative = less viability, usual class: cytotoxic;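 further: NT is the 2HG producing partner of a matched IDH1 knockdown line; potency means the concentration at half of the fitted maximal effect; 0% = DMSO-treated cells and -100% = media-only wells without cells; nearly all actives have a fitted effect of over 55% in size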
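Compounds were tested in concentration-response format on HT-1080-NT cells for 48 hours at 37 degrees C. Cell viability came from CellTiter-Glo luminescence; curves were classified by r2, response magnitude and activity.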
ELG1 DNA repair: qHTS screen for small molecules that inhibit ELG1-dependent DNA repair in human embryonic kidney (HEK293T) cells expressing luciferase-tagged ELG1 | HEK293T ELG1-luciferase reporter, luminescence, 16 h; DNA damage induced by 5-fluorouridine | Potency, µM (titrated, usually from 46.1 µM), for the others: top-dose activity change, negative = inhibition, actives largely listed as inhibitors | actives 2.3% (n = 330,000); further: potency means the concentration at half of the fitted maximal effect; nearly all actives have a fitted effect of over 55% in size
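Overnight (16 hr) co-exposure of 2,000 cells/well to 5-fluorouridine and compound at 37 °C preceded detection. Luciferase was quantified via ONE-Glo luminescence; loss of signal denotes inhibition.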
IL-1B inflam inh: qHTS for Inhibitors of Inflammasome Signaling: IL-1-beta AlphaLISA Primary Screen; AID 743279, 2014; actives 4.7% (n = 360,000); THP-1 LPS/ATP IL-1B secretion, AlphaLISA, 16 h; hits give low values; activity change, % at 57.5 µM; in the data active means activity change below about -50%; inconclusive means mostly about -30% to -49%
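THP-1 cells pretreated 1 hr with compounds (up to 57.5 uM final), then stimulated with LPS (250 ng/mL final) plus ATP (1.25 mM final); secreted IL-1B measured by AlphaLISA after 16 hr, decreased signal indicating inhibition.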
TDP1 cell noCPT: qHTS for Inhibitors of human tyrosyl-DNA phosphodiesterase 1 (TDP1): qHTS in cells in absence of CPT; AID 686978, 2013; DT40 Tdp1-/- hTDP1 cells, no CPT, ATP luminescence, 48 h; Potency, µM (titrated, usually from 46.2 µM), for inactives: at the top dose activity change, negative = growth inhibition, most hits filed as inhibitors; actives 15% (n = 420,000); further: potency means the concentration at half of the fitted maximal effect; nearly all actives have a fitted effect of over 55% in size
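Readout: luminescence from CellTiter-Glo after 30 min in the dark at RT. Cells: DT40 Tdp1-/- with stable hTDP1, 400/well. Exposure: compounds alone, ≥48 hr, 37 °C.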
An asterisk follows results filed as active; i = inactive; u = inconclusive; x = no result shown; [ ] = dose if it differs, or a comment. Unless noted, the call rests on the fitted dose curve; in most records, active means well fitted curve in the direction sought with a large enough effect; inconclusive means small, poorly fitted or top-dose-only effect, or another doubt; inactive means no such curve, though single readings can be large; an effect the other way counts as inactive or inconclusive. Unless noted, on the % scale 0 is the no-effect control and ±100 the full control effect.

SMILES	HT1080 IDH1KD tx	TDP1 cell CPT	HT1080-NT tox	ELG1 DNA repair	IL-1B inflam inh	TDP1 cell noCPT
CC(=O)Nc1ccc(NC(=O)CS(=O)(=O)c2cn(CC(=O)N3CCCC3)c3ccccc23)cc1	6%	-17%	-1%	6%	i	-3%
Cc1ccc(-c2ocnc2C(=O)Nc2ccccc2NC(=O)c2ccccn2)cc1	u	21µM*	u	-19%	u	u
COc1cccc(NC(=O)c2nnn(Cc3ccc(OC)c(Br)c3)c2N)c1	x	0%	x	x	x	-55%
O=S(=O)(Nc1ccc(-c2ccc(NS(=O)(=O)c3ccccc3)cc2)cc1)c1ccccc1	u	u	u	x	-4	23µM*
C=C(C)c1cccc(C(C)(C)NC(=O)N2CCN(C/C=C/c3ccccc3)CC2)c1	-16%	23µM*	-23%	u	u	23µM*
Cc1ccc2nc(NC(=O)CCn3cccc3)sc2c1	-8%	-19%	-11%	u	-5	u
COc1ccc2[nH]c(=O)c(C(c3nnnn3C(C)(C)C)N(Cc3ccco3)CC3CCCO3)cc2c1 (stereo not drawn)	u	-25%	-27%	28%	-19	-30%
Cc1nc2c(OCc3cc(Cl)cc(Cl)c3)cccn2c1N(C)C(=O)CCC1CCCC1	u	u	u	x	-67*	u
COc1ccc2c(c1)c(CC(=O)O)c(C)n2Cc1ccc(Cl)cc1	x	-11%	x	x	x	-4%
COc1cc2c(NC3CCN(C(C)C)CC3)nc(N3CCCN(C)CC3)nc2cc1OCCCN1CCCC1	x	5µM*	x	x	x	3.5µM*
CN(C)c1ccc(C2CC(c3cccc(NS(C)(=O)=O)c3)=NN2C(=O)c2ccccc2)cc1 (stereo not drawn)	-18%	-26%	-27%	u	-58*	u
COC(=O)CCN(C(=O)c1cccc([N+](=O)[O-])c1)c1ccccn1	5%	5%	4%	-1%	-2	-15%
COc1ccc(CC2(CO)CCN(C(C)Cc3ccc(Cl)cc3)CC2)cc1 (stereo not drawn)	u	u	u	-15%	-67*	u
CCOC(=O)N1CCN(C(=O)COc2ccc(S(=O)(=O)NC3CCCCC3)cc2C)CC1	-10%	u	-11%	u	1	18µM*
CC(=O)Nc1cnc(-c2cccc(C(=O)N(C)C)c2)cn1	0%	-4%	13%	x	17	2%
Cc1ccc(OCc2nnc(SCC(=O)Nc3ccccc3C(C)C)o2)cc1	x	-27%	x	x	x	-30%
Cc1ccc(S(=O)(=O)NCC(c2ccco2)N2CCN(c3ccccc3F)CC2)cc1 (stereo not drawn)	x	u	x	x	x	16µM*
CC(C)c1cc(C(=O)N2CCCC(CCC(=O)N3CCN(c4ccccn4)CC3)C2)no1 (stereo not drawn)	-1%	23µM*	-11%	12µM*	12	23µM*
Cc1csc2nc(SCC(=O)Nc3ccccc3F)[nH]c(=O)c12	3%	-25%	-1%	-1%	-27	-19%
CS(=O)(=O)N1CCCCC1c1cc(C(=O)Nc2ccccc2)no1 (stereo not drawn)	-3%	-5%	-3%	x	-19	0%
CN(C)CCNC(=O)c1ccc(-n2c(-c3ccccc3)cc3c2CCCCC3)cc1	x	u	x	x	x	-90%
Cc1ccc(NS(=O)(=O)c2ccc(NC(=O)C(C)Sc3ccc(Cl)cc3)cc2)c(C)c1 (stereo not drawn)	u	u	u	21µM*	u	6%
COc1ccc(CCNC(=O)c2ccc3c(=O)n4c(nc3c2)CCC4)cc1OC	-2%	1%	2%	1%	28	-12%
CN(C(=O)CSc1nc(-c2ccccc2)cn1N)C(c1ccccc1)c1ccccc1	u	21µM*	u	u	u	26µM*
COc1ccc(-c2ccc(N3C(c4cc(OC)cc(OC)c4)=Cc4ccc(OC)cc4C3CC(C)=O)cc2)cc1 (stereo not drawn)	u	5.2µM*	u	x	15	6.5µM*
SMILES	HT1080 IDH1KD tx	TDP1 cell CPT	HT1080-NT tox	ELG1 DNA repair	IL-1B inflam inh	TDP1 cell noCPT
Cn1c(SCC(=O)c2ccc(F)cc2)ncc(C(=O)Nc2ccccc2)c1=O	3%	u	4%	u	-3	u
Cc1ccc(-c2nc3cccnc3s2)cc1NS(C)(=O)=O	-7%	u	0%	u	-10	21µM*
CCc1nc2ccc(C(=O)NCc3cccs3)cn2c1N(CC)CCOC	9%	u	17%	x	-1	u
O=C(COc1coc(CN2CCN(c3ccccc3F)CC2)cc1=O)NCC1CCCO1 (stereo not drawn)	12%	-5%	10%	4%	14	-21%
CC1=NN(c2ccc(Cl)cc2)C(=O)/C1=C\c1cccn1-c1ccc(S(N)(=O)=O)cc1	u	u	u	-17%	u	15µM*
Cc1ccc(S(=O)(=O)N2CCCCC2)cc1NC(=O)c1cncc(Br)c1	-25%	u	0%	5.8µM*	-3	u
CC(=O)Nc1ccc(NC(=O)c2ncoc2-c2ccco2)cc1	x	5%	x	x	x	u
O=C(NC(NC(=S)Nc1ccccc1C(=O)O)C(Cl)(Cl)Cl)c1ccccc1 (stereo not drawn)	16%	-26%	9%	-11%	21	-10%
Cc1ccc(CS(=O)(=O)c2ccc(C(=O)N3CCN(c4ccccn4)CC3)cc2[N+](=O)[O-])cc1	u	9.2µM*	u	15µM*	u	26µM*
CS(=O)(=O)N1CCC2(CC1)CN(c1ccccn1)C2	x	6%	x	x	x	-15%
CC1(C)CN(C2CCCCC2)C(=O)[C@H]1CC(=O)Nc1ccccc1	16%	-21%	5%	x	-25	u
Fc1ccccc1-n1ncc2c1ncn1nc(COc3ccc(Cl)cc3)nc21	x	u	x	x	x	-27%
COc1ccc(NC(=O)CSc2nnc3ccc(-c4cccnc4)nn23)cc1	-3%	-11%	3%	1%	0	-20%
CCOc1ccc2nc(NC(=O)CN3CCC(n4nnc5cc(F)ccc54)CC3)sc2c1	u	u	u	9.2µM*	u	u
Cn1ccc2c(-c3cccnc3)cc3c(c21)C1CCC3C1 (stereo not drawn)	-2%	u	-1%	x	1	u
CCN1CCCC1CNCc1cc2c(OC)c(OC)c(OC)cc2nc1N(C)C (stereo not drawn)	x	-7%[9.04 µM]	x	x	x	-11%
